In PubChem BioAssay AID1159580 (chemical genetic matrix, 2015):
About 2,000 (36%) of roughly 5,500 compounds were called active. Another 18% or so got no clear call; they are omitted. Cut-off read from the data, not from the text of the source: active = normalized growth mostly below about 0.91 (no sharp cut-off); inconclusive = no clear call, values can overlap the other calls; inactive = mostly above about 0.92. The list shows a part of the results.

Test: chemical genetic growth profiling, strain panel (AID 1159580);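 note: tested at 20 µM; growth read once vehicle control cultures reached saturation at 30 °C; 1 = growth at the plate median or of vehicle wells; lower values mean less growth of the strain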
Conditions: growth OD

Measured: normalized growth

CC[C@@H](C(=O)[C@@H](C)[C@@H](O)[C@H](C)[C@@H]1O[C@@H]([C@@H](CC)C(=O)O)CC[C@@H]1C)[C@H]1OC2(C=C[C@@H](O)[C@]3(CC[C@@](C)([C@H]4CC[C@](O)(CC)[C@H](C)O4)O3)O2)[C@H](C)C[C@@H]1C (some centres undefined)
inactive: S. cerevisiae deletion strains, locus YKL009W, strain mrt4, active compounds read low 0.934 | S. cerevisiae deletion strains, locus YKL068W, active compounds read low 1.02 | S. cerevisiae deletion strains, locus YKL190W, strain CNB1, active compounds read low 0.925 | S. cerevisiae deletion strains, locus YKR026C, strain gcn3, active compounds read low 0.933 | S. cerevisiae deletion strains, locus YKR091W, strain srl3, active compounds read low 0.937 | S. cerevisiae deletion strains, locus YLR058C, strain SHM2, active compounds read low 0.935 | S. cerevisiae deletion strains, locus YLR320W, strain mms22, active compounds read low 0.928 | S. cerevisiae deletion strains, locus YLR330W, strain CHS5, active compounds read low 0.927 | S. cerevisiae deletion strains, locus YLR342W, strain FKS1 (second series), active compounds read low 0.821 | S. cerevisiae deletion strains, locus YLR357W, strain rsc2, active compounds read low 0.988 | S. cerevisiae deletion strains, locus YLR384C, strain iki3, active compounds read low 0.954 | S. cerevisiae deletion strains, locus YML016C, strain PPZ1, active compounds read low 0.978 | S. cerevisiae deletion strains, locus YMR058W, strain fet3, active compounds read low 0.908 | S. cerevisiae deletion strains, locus YMR078C, strain ctf18, active compounds read low 0.937 | S. cerevisiae deletion strains, locus YMR125W, strain sto1, active compounds read low 0.932 | S. cerevisiae deletion strains, locus YMR129W, active compounds read low 0.937 | S. cerevisiae deletion strains, locus YMR307W, strain GAS1, active compounds read low 0.801 | S. cerevisiae deletion strains, locus YNL067W, strain RPL9B, active compounds read low 0.963 | S. cerevisiae deletion strains, locus YNL071W, strain lat1, active compounds read low 0.96 | S. cerevisiae deletion strains, locus YNL128W, strain TEP1, active compounds read low 0.969 | S. cerevisiae deletion strains, locus YNL153C, strain GIM3, active compounds read low 0.911 | S. cerevisiae deletion strains, locus YNL248C, strain rpa49, active compounds read low 0.95 | S. cerevisiae deletion strains, locus YNL322C, strain KRE1 (second series), active compounds read low 0.963 | S. cerevisiae deletion strains, locus YNR049C, strain mso1, active compounds read low 0.923 | S. cerevisiae deletion strains, locus YOL012C, strain htz1 1.26 | S. cerevisiae deletion strains, locus YOR001W, strain rrp6, active compounds read low 0.909 | S. cerevisiae deletion strains, locus YOR080W, strain dia2, active compounds read low 0.961 | S. cerevisiae deletion strains, locus YOR184W, strain ser1, active compounds read low 0.892 | S. cerevisiae deletion strains, locus YPL055C, strain LGE1, active compounds read low 0.934 | S. cerevisiae deletion strains, locus YPL078C, strain atp4, active compounds read low 0.939 | S. cerevisiae deletion strains, locus YPL106C, strain sse1, active compounds read low 0.932 | S. cerevisiae deletion strains, locus YPR141C, strain kar3, active compounds read low 1 | S. cerevisiae strains, strain wild type, active compounds read low 0.925
active: S. cerevisiae deletion strains, locus YJR066W, strain TOR1, active compounds read low 0.237 | S. cerevisiae deletion strains, locus YKL085W, strain MDH1 (second series), active compounds read low 0.812 | S. cerevisiae deletion strains, locus YKL085W, strain MDH1, active compounds read low 0.812 | S. cerevisiae deletion strains, locus YKL160W, strain elf1, active compounds read low 0.879 | S. cerevisiae deletion strains, locus YKR001C, strain vps1, active compounds read low 0.108 | S. cerevisiae deletion strains, locus YLL001W, strain dnm1, active compounds read low 0.833 | S. cerevisiae deletion strains, locus YLL026W, active compounds read low 0.892 | S. cerevisiae deletion strains, locus YLL041C, strain sdh2, active compounds read low 0.926 | S. cerevisiae deletion strains, locus YLR027C, strain aat2, active compounds read low 0.858 | S. cerevisiae deletion strains, locus YLR039C, strain RIC1, active compounds read low 0.294 | S. cerevisiae deletion strains, locus YLR102C, strain apc9, active compounds read low 0.905 | S. cerevisiae deletion strains, locus YLR113W, strain HOG1, active compounds read low 0.176 | S. cerevisiae deletion strains, locus YLR221C, strain rsa3, active compounds read low 0.856 | S. cerevisiae deletion strains, locus YLR258W, strain gsy2, active compounds read low 0.842 | S. cerevisiae deletion strains, locus YLR262C, strain YPT6 (second series), active compounds read low 0.662 | S. cerevisiae deletion strains, locus YLR262C, strain YPT6, active compounds read low 0.183 | S. cerevisiae deletion strains, locus YLR268W, strain sec22, active compounds read low 0.843 | S. cerevisiae deletion strains, locus YLR342W, strain FKS1, active compounds read low 0.852 | S. cerevisiae deletion strains, locus YLR370C, strain arc18, active compounds read low 0.608 | S. cerevisiae deletion strains, locus YLR371W, strain rom2, active compounds read low 0.624 | S. cerevisiae deletion strains, locus YLR418C, strain cdc73, active compounds read low 0.681 | S. cerevisiae deletion strains, locus YML032C, strain rad52, active compounds read low 0.882 | S. cerevisiae deletion strains, locus YML120C, strain ndi1, active compounds read low 0.847 | S. cerevisiae deletion strains, locus YML124C, strain tub3, active compounds read low 0.887 | S. cerevisiae deletion strains, locus YMR205C, strain PFK2, active compounds read low 0.79 | S. cerevisiae deletion strains, locus YMR223W, strain ubp8, active compounds read low 0.838 | S. cerevisiae deletion strains, locus YMR231W, strain pep5, active compounds read low 0.0726 | S. cerevisiae deletion strains, locus YNL183C, strain NPR1, active compounds read low 0.143 | S. cerevisiae deletion strains, locus YNL209W, strain ssb2, active compounds read low 0.916 | S. cerevisiae deletion strains, locus YNL233W, strain BNI4, active compounds read low 0.861 | S. cerevisiae deletion strains, locus YNL250W, strain rad50, active compounds read low 0.868 | S. cerevisiae deletion strains, locus YNL271C, strain bni1, active compounds read low 0.814 | S. cerevisiae deletion strains, locus YNL298W, strain CLA4, active compounds read low 0.439 | S. cerevisiae deletion strains, locus YNL307C, strain MCK1, active compounds read low 0.862 | S. cerevisiae deletion strains, locus YNR052C, strain pop2, active compounds read low 0.735 | S. cerevisiae deletion strains, locus YOL006C, strain TOP1, active compounds read low 0.192 | S. cerevisiae deletion strains, locus YOL147C, strain pex11, active compounds read low 0.884 | S. cerevisiae deletion strains, locus YOR061W, strain CKA2, active compounds read low 0.642 | S. cerevisiae deletion strains, locus YOR069W, strain VPS5, active compounds read low 0.797 | S. cerevisiae deletion strains, locus YOR070C, strain gyp1, active compounds read low 0.9 | S. cerevisiae deletion strains, locus YOR083W, strain WHI5, active compounds read low 0.855 | S. cerevisiae deletion strains, locus YOR106W, strain vam3, active compounds read low 0.0692 | S. cerevisiae deletion strains, locus YOR136W, strain idh2, active compounds read low 0.905 | S. cerevisiae deletion strains, locus YOR144C, strain elg1, active compounds read low 0.885 | S. cerevisiae deletion strains, locus YOR231W, strain MKK1, active compounds read low 0.201 | S. cerevisiae deletion strains, locus YOR265W, strain rbl2, active compounds read low 0.897 | S. cerevisiae deletion strains, locus YOR270C, strain vph1, active compounds read low 0.287 | S. cerevisiae deletion strains, locus YOR290C, strain snf2, active compounds read low 0.863 | S. cerevisiae deletion strains, locus YOR316C, strain cot1, active compounds read low 0.908 | S. cerevisiae deletion strains, locus YPL051W, strain arl3, active compounds read low 0.721 | S. cerevisiae deletion strains, locus YPL240C, strain hsp82, active compounds read low 0.922 | S. cerevisiae deletion strains, locus YPL256C, strain CLN2, active compounds read low 0.265 | S. cerevisiae deletion strains, locus YPR119W, strain clb2, active compounds read low 0.92 | S. cerevisiae deletion strains, locus YPR163C, strain tif3, active compounds read low 0.538 | S. cerevisiae deletion strains, locus YPR167C, strain met16, active compounds read low 0.865 | S. cerevisiae deletion strains, strain wtn01, active compounds read low 0.815
